Enrichment ratio data for 153 variants are collected here from a collection of fitness landscapes (doi:10.1126/science.1257360).

Over roughly 140,000 sequences, “enrichment ratio after two sorts for PhoP signalling” has its median near 0; the highest 2% begin near 11. For the sample, the highest values were picked, then their nearest neighbours and some sequences at random. Bounds are passed on as bounds.

To fix the notation:
B1: PhoQ; a variant is named by its letters at X, in order, P23837 (parent)
chain: MKKLLRLFFPLSLRVRFLLATAAVVLVLSLAYGMVALIGYSVSFDKTTFRLLRGESNLFYTLAKWENNKLHVELPENIDKQSPTMTLIYDENGQLLWAQRDVPWLMKMIQPDWLKSNGFHEIEADVNDTSLLLSGDHSIQQQLQEVREDDDDAEMTHSVAVNVYPATSRMPKLTIVVVDTIPVELKSSYMVWSWFIYVLSANLLLVIPLLWVAAWWSLRPIEALAKEVRELEEHNRELLNPATTRELTSLVRNLNRLLKSERERYDKYRTTLTDLTHSLKTPLXXLQXXLRSLRSEKMSVSDAEPVMLEQISRISQQIGYYLHRASMRGGTLLSRELHPVAPLLDNLTSALNKVYQRKGVNISLDISPEISFVGEQNDFVEVMGNVLDNACKYCLEFVEISARQTDEHLYIVVEDDGPGIPLSKREVIFDRGQRVDTLRPGQGVGLAVAREITEQYEGKIVAGESMLGGARMEVIFGRQHSAPKDE

Variants of B1 are the subject of this assay. The assay is described as follows: enrichment ratio after two sorts for PhoP signalling (ratio (wild type AVST 3.29)); higher = more functional. The note with it: with PhoP (E. coli).
With KSMV, the enrichment ratio was no more than 0.25.

With TSMV, the enrichment ratio was 19.3. For the variant TSMW, the enrichment ratio is no more than 0.25. For KSMI, the enrichment ratio is no more than 0.25. As to FSMV, the enrichment ratio came to 9.33. As for TSMI, the enrichment ratio amounted to 23. Turning to RCKQ, the enrichment ratio is no more than 0.25.

With VMWK, the enrichment ratio is no more than 0.25. As to AQIM, the enrichment ratio stood at 2.44. Under MGNS stands no more than 0.25; under MGFC, 14.4; under QRLC, no more than 0.25.

For the variant MGDY, the enrichment ratio is no more than 0.25.

MGFS: the enrichment ratio worked out at 2.82. Take MGWC: the enrichment ratio turned out to be 32.1.

In the case of MGLC, the enrichment ratio amounted to 19.1.

As to MGFA, the enrichment ratio was 3.62.

Regarding MLWC, the enrichment ratio was no more than 0.25.

As to IHNL, the enrichment ratio was no more than 0.25. The same measure for VPHV: no more than 0.25; for QVMI: no more than 0.25; for QDPG: no more than 0.25. As for LMRT, the enrichment ratio is no more than 0.25. On to HNWM, for which the enrichment ratio was no more than 0.25. As for KSAN, the enrichment ratio was no more than 0.25. Consider SIWN, for which the enrichment ratio turned out to be 4.21. Regarding VLAN, the enrichment ratio is no more than 0.25. Turning to SSAN, the enrichment ratio was found to be 12.6. As for PLAN, the enrichment ratio is no more than 0.25. Turning to NSAN, the enrichment ratio is no more than 0.25. As for SIAN, the enrichment ratio was 22.8. Turning to SRAN, the enrichment ratio was no more than 0.25. On to TLAN, for which the enrichment ratio was 12.5. SFAN: the enrichment ratio is no more than 0.25. On to KYAN, for which the enrichment ratio was no more than 0.25. Under SLAN stands 13.8; under AYNP, no more than 0.25. Turning to MNQS, the enrichment ratio was no more than 0.25. In the case of QHYQ, the enrichment ratio was no more than 0.25.

Take KQAN: the enrichment ratio is no more than 0.25.

Regarding SAAN, the enrichment ratio was found to be 11.7.

In the case of SAQN, the enrichment ratio was no more than 0.25. On to IPYG, for which the enrichment ratio is no more than 0.25. Regarding MDSP, the enrichment ratio is 1.12. Under NDLM stands no more than 0.25; under MTWY, 21.6; under YTWY, no more than 0.25. Regarding MMWF, the enrichment ratio is no more than 0.25. For the variant LTWY, the enrichment ratio came to 2.54.

Turning to MTWI, the enrichment ratio was 10.2.

On to YTWF, for which the enrichment ratio is no more than 0.25. TTWY: the enrichment ratio worked out at 14. Under MTWF stands 11.8; under MPWY, no more than 0.25.

In the case of REII, the enrichment ratio is no more than 0.25. Take QNIY: the enrichment ratio was no more than 0.25. RKGF: the enrichment ratio is no more than 0.25. In the case of RLAG, the enrichment ratio is no more than 0.25. Turning to LLSD, the enrichment ratio is no more than 0.25. The same measure for KHVD: no more than 0.25. In the case of WVTG, the enrichment ratio is no more than 0.25. The same measure for WRYK: no more than 0.25; for DWAR: no more than 0.25; for DQSP: no more than 0.25. For the variant HHVS, the enrichment ratio was no more than 0.25.

As to HLFA, the enrichment ratio was no more than 0.25. In the case of WIAG, the enrichment ratio is no more than 0.25. The same measure for TIFG: no more than 0.25; for TIAG: 21.3. Under KKAG stands no more than 0.25; under AIAG, 12.5; under AKAG, no more than 0.25. Consider EQNT, for which the enrichment ratio is no more than 0.25.

On to MHNT, for which the enrichment ratio is no more than 0.25. Turning to ITTY, the enrichment ratio is no more than 0.25.

On to NVHV, for which the enrichment ratio was no more than 0.25. Under TTPV stands no more than 0.25; under TTIV, 0.549.

For FSHV, the enrichment ratio is no more than 0.25. In the case of TTMV, the enrichment ratio turned out to be 28.9. Under FDHV stands no more than 0.25; under YTQV, no more than 0.25. For TTHV, the enrichment ratio stood at 14.6. Under YTHV stands no more than 0.25.

Regarding FVHV, the enrichment ratio turned out to be 12.9.

For the variant STQV, the enrichment ratio was found to be 2.63. The same measure for TTQV: 16.2; for SKAG: no more than 0.25.

As for TMDC, the enrichment ratio is no more than 0.25. As to CSSV, the enrichment ratio stood at 0.253. For LKSK, the enrichment ratio was no more than 0.25. On to QYAS, for which the enrichment ratio was no more than 0.25.

For DYQS, the enrichment ratio was no more than 0.25. In the case of HVFV, the enrichment ratio was no more than 0.25.

For VSIQ, the enrichment ratio was no more than 0.25. As for RGHV, the enrichment ratio is no more than 0.25.

Consider TGHV, for which the enrichment ratio came out at 16.1. The same measure for GGHV: no more than 0.25. On to YHQM, for which the enrichment ratio was no more than 0.25. Consider DRRP, for which the enrichment ratio is no more than 0.25.

AKSC: the enrichment ratio was found to be 23.2. ANSK: the enrichment ratio was no more than 0.25. On to ARSC, for which the enrichment ratio is no more than 0.25. Regarding ADSC, the enrichment ratio is no more than 0.25. The same measure for ANSC: 11.9. Regarding TKSC, the enrichment ratio was 5.09. For the variant VIHS, the enrichment ratio was no more than 0.25.

In the case of QISE, the enrichment ratio is no more than 0.25. The same measure for IIPR: no more than 0.25; for TIIG: no more than 0.25; for QQWT: no more than 0.25.

Take QEWT: the enrichment ratio worked out at 11.3. The same measure for QLWT: no more than 0.25; for MPWT: no more than 0.25. With LCWT, the enrichment ratio is no more than 0.25.

As for QIWT, the enrichment ratio is 20.8.

Take QRWT: the enrichment ratio is no more than 0.25.

On to TPWT, for which the enrichment ratio is no more than 0.25. As to MMWT, the enrichment ratio was no more than 0.25. The same measure for TSWT: 13.4; for MKWT: no more than 0.25; for MEWT: 34.7. LESG: the enrichment ratio was no more than 0.25. In the case of KRHA, the enrichment ratio is no more than 0.25. Turning to DVYV, the enrichment ratio was no more than 0.25.

As for SDAE, the enrichment ratio was no more than 0.25. On to YELP, for which the enrichment ratio is no more than 0.25.

With EIRK, the enrichment ratio was no more than 0.25.

As to ESAA, the enrichment ratio was no more than 0.25. Under EVKR stands no more than 0.25. Turning to KHRA, the enrichment ratio is no more than 0.25. On to IFHG, for which the enrichment ratio was no more than 0.25. As to MCIH, the enrichment ratio was no more than 0.25. With YTWT, the enrichment ratio was no more than 0.25. Regarding TTWT, the enrichment ratio came out at 15. In the case of ITWT, the enrichment ratio is no more than 0.25. As to NEWT, the enrichment ratio was 32. Regarding KEWT, the enrichment ratio is no more than 0.25. For FFWT, the enrichment ratio was no more than 0.25.

As for MRWT, the enrichment ratio is no more than 0.25. As to FQWT, the enrichment ratio is no more than 0.25.

Take MQWT: the enrichment ratio was 21.2. Regarding DMWT, the enrichment ratio was no more than 0.25.

Regarding QGWT, the enrichment ratio came out at 36. The same measure for VRWT: no more than 0.25. NKIQ: the enrichment ratio was no more than 0.25. Turning to ENRF, the enrichment ratio is no more than 0.25.

For PLPI, the enrichment ratio is no more than 0.25. Turning to WSFP, the enrichment ratio is no more than 0.25. As for YDQD, the enrichment ratio was no more than 0.25. VCTS: the enrichment ratio was no more than 0.25. In the case of WTPD, the enrichment ratio is no more than 0.25. Under SKDW stands no more than 0.25.
